# Activity calls are given as the source filed them. Unless noted, how the calls were made is not given here.
# Legend:
# [1] = tested on: Wnt5a (protein binding on small-molecule microarray); experiment: small molecules binding Wnt5a protein – biophysical, small-molecule microarray, 635/667 nm fluorescence, primary screen (AID 1142); details: 635 nm fluorescence, higher = more signal;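 further: fluorescence read at 667 nm with signal to noise per printed feature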
# [2] = ATP-based viability of Huh7 replicon cells – cell-based, CellTiter-Glo luminescence, basal, 48 h, cytotoxicity control for HCV replication inhibitor project, primary screen (AID 1143); details: higher = more signal, called active from +8 up or from −8 down;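 further: Huh7 hepatoma cells carrying a hepatitis C replication reporter with no stimulus; test concentration not given here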
# [3] = Pseudomonas biofilm growth suppression – PAO1 strain, BacTiter-Glo luminescence, LB-PBS, primary screen (AID 1144); details: P. aeruginosa PAO1 biofilm, 12 h, higher = more signal
# [4] = basal CRE-LacZ reporter activity in PC12 – cell-based, unstimulated, primary screen (AID 1145); details: no forskolin, luminescence, 4.5 h, higher = more signal, called active from +8 up or from −8 down
# [5] = forskolin-driven CRE-LacZ activity in PC12 – cell-based, CRE-LacZ reporter, forskolin-stimulated, primary screen (AID 1146); details: luminescence, 4.5 h, higher = more signal, called active from +8 up or from −8 down;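 further: PC12 cells with 6xCRE LacZ reporter stimulated by forskolin 10 µM; beta-galactosidase reporter signal reflecting CREB driven transcription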
# [6] = molecular target: Streptavidin (Streptomyces avidinii) (UniProt P22629); experiment: compounds binding control protein streptavidin – biophysical, small-molecule microarray, 635/667 nm fluorescence, artefact control for SMM compound annotation, primary screen (AID 1147); details: higher = more signal;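 further: signal reflects streptavidin binding to arrayed compounds as a control protein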
# [7] = probe aInhba binding on compound microarray – biochemical, small-molecule microarray, 635/667 nm fluorescence, primary screen (AID 1148); details: higher = more signal;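 further: score merges 667nm spot fluorescence with signal-to-noise for antibody binding to printed compounds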
# Torsin-1A (Homo sapiens) [8] = molecular target: Torsin-1A (Homo sapiens) (UniProt O14656); experiment: TOR1A wild-type binding on microarray – cell lysate, small-molecule microarray, lysate, 635/667 nm, primary screen (AID 1149); details: COS7 hTOR1A-WT lysate, 635 nm fluorescence, higher = more signal
# Torsin-1A (Homo sapiens) [9] = molecular target: Torsin-1A (Homo sapiens) (UniProt O14656); experiment: torsin A mutant lysate binding on microarrays – cell lysate, small-molecule microarray, COS7 lysate, 635/667 nm fluorescence, primary screen (AID 1150); details: COS7 hTOR1A mutant lysate, 635 nm fluorescence, higher = more signal;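 further: score pools 667 nm emission and signal to noise measuring lysate protein binding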
# [10] = tested on: Sonic hedgehog protein (Shh); experiment: Sonic hedgehog microarray binding compounds – biochemical, small-molecule microarray, 635/667 nm fluorescence, primary screen (AID 1151); details: 635 nm fluorescence, higher = more signal;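 further: Shh protein binding to compounds spotted on small-molecule microarray slides; score combines spot fluorescence intensity with signal-to-noise across triplicate slides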
# [11] = optical density shifts of acrAB sulA E. coli – strain DRC41, OD650, 48 h, E. coli filamentation inducer project, primary screen (AID 1152); details: higher = more signal, called active from +8 up or from −8 down;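 further: E. coli MC1000 strain DRC41 lacking acrAB efflux pump and sulA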
# [12] = probe aLefty1 binding on compound microarray – biochemical, small-molecule microarray, 635/667 nm fluorescence, primary screen (AID 1153); details: higher = more signal;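 further: score merges spot fluorescence with signal-to-noise ratio from the scanned slide images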
# [13] = plasmodial surface anion channel blockers, osmotic lysis – cell-based, P. falciparum Indochina, OD700, 1 h, primary screen (AID 1154); details: P. falciparum Indochina infected RBC osmotic lysis, higher = more signal, called active from +8 up or from −8 down
# [14] = plasmodial surface anion channel blockers, osmotic lysis – cell-based, P. falciparum Indochina, OD700, 2 h, primary screen (AID 1155);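 further: lysis reports solute entry through the parasite surface anion channel PSAC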; details: P. falciparum Indochina infected erythrocytes, higher = more signal, called active from +8 up or from −8 down
# [15] = changes in parasitized red cell lysis, either direction – P. falciparum Indochina, OD700, 3 h, PSAC antagonist project, primary screen (AID 1156); details: P. falciparum-infected erythrocytes, osmotic lysis, higher = more signal, called active from +8 up or from −8 down
# [16] = plasmodial surface anion channel blockers, osmotic lysis – cell-based, P. falciparum Indochina, OD700, 18 h, primary screen (AID 1157); details: P. falciparum Indochina infected erythrocytes, osmotic lysis OD700, 18 h; higher = more signal, called active from +8 up or from −8 down
# [17] = S6 kinase pathway phospho-S6 level changes – cell-based, A549, cytoblot, luminescence, serum-stimulated, primary screen (AID 1158); details: 5 h, higher = more signal;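 further: serum-stimulated A549 lung adenocarcinoma cells; signal is phosphorylated S6 detected by cytoblot immunostaining with HRP secondary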
# [18] = molecular target: NADPH oxidase 2 (Homo sapiens) (UniProt P04839); experiment: compounds shifting NOX2 Amplex Red fluorescence – cell-based, HEK293-NOX2, PMA-stimulated, NOX inhibitor project, primary screen (AID 1159); details: 45 min, higher = more signal, called active from +8 up or from −8 down; further: test concentration not given here
# [19] = molecular target: NADPH oxidase 4 (Homo sapiens) (UniProt Q9NPH5); experiment: compounds shifting NOX4 Amplex Red fluorescence – cell-based, HEK293-NOX4, tetracycline-induced, NOX inhibitor project, primary screen (AID 1160); details: HEK293-NOX4, Amplex Red H2O2 fluorescence, 45 min; higher = more signal, called active from +8 up or from −8 down
# [20] = molecular target: NADPH oxidase 5 (Homo sapiens) (UniProt Q96PH1); experiment: compounds shifting NOX5 Amplex Red fluorescence – cell-based, HEK293-NOX5, NOX inhibitor project, primary screen (AID 1161); details: HEK293-NOX5, ionomycin, 45 min, higher = more signal
# Chain of NADPH oxidase 5 (Homo sapiens) (Q96PH1 whole entry, looked up): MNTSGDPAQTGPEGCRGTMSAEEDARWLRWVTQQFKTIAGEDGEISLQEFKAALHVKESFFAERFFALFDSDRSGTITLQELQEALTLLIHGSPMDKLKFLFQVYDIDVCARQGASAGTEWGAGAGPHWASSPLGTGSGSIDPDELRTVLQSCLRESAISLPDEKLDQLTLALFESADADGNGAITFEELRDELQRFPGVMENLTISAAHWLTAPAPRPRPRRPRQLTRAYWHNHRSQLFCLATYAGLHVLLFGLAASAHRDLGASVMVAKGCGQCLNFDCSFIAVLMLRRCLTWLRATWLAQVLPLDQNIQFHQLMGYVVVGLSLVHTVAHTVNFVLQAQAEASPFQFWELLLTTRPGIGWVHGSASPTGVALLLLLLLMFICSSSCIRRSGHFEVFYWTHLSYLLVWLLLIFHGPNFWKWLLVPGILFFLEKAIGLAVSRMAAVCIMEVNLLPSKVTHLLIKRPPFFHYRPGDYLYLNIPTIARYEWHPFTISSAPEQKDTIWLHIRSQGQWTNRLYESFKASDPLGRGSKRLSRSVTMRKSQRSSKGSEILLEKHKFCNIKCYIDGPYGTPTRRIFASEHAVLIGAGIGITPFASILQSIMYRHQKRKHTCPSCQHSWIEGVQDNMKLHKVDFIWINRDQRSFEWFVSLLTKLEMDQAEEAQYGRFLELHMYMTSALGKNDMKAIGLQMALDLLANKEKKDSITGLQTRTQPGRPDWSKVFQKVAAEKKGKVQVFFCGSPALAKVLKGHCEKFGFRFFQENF
# Chain of Streptavidin (Streptomyces avidinii) (P22629 whole entry, looked up): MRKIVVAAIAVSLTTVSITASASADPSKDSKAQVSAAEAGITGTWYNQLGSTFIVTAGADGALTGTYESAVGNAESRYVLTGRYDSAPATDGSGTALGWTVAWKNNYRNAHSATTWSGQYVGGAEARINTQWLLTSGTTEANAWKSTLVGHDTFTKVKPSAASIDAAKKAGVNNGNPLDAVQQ
# Chain of Torsin-1A (Homo sapiens) (O14656 whole entry, looked up): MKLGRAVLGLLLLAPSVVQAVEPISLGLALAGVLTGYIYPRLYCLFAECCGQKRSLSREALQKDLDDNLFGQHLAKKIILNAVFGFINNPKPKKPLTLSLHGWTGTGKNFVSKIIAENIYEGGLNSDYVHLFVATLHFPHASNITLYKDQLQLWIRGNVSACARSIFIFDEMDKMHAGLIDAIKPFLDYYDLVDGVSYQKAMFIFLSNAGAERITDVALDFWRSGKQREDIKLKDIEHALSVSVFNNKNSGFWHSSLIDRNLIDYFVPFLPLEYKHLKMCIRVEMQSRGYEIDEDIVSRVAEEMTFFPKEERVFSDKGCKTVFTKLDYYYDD
# Chain of NADPH oxidase 4 (Homo sapiens) (Q9NPH5 whole entry, looked up): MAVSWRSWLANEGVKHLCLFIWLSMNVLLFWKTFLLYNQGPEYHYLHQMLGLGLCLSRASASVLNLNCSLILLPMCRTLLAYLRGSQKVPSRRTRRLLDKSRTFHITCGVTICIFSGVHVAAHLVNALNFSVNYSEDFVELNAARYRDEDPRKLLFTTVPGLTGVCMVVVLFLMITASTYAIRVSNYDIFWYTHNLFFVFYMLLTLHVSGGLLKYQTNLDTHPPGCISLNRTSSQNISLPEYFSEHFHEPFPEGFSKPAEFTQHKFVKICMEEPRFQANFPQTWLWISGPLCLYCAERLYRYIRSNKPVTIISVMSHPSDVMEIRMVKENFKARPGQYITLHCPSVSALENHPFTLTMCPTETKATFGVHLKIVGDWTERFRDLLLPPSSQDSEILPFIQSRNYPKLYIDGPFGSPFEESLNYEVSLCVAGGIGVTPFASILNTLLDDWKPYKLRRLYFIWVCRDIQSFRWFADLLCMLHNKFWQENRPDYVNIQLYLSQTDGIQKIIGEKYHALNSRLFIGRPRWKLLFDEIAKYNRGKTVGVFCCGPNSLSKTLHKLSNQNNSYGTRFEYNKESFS
# Chain of NADPH oxidase 2 (Homo sapiens) (P04839 whole entry, looked up): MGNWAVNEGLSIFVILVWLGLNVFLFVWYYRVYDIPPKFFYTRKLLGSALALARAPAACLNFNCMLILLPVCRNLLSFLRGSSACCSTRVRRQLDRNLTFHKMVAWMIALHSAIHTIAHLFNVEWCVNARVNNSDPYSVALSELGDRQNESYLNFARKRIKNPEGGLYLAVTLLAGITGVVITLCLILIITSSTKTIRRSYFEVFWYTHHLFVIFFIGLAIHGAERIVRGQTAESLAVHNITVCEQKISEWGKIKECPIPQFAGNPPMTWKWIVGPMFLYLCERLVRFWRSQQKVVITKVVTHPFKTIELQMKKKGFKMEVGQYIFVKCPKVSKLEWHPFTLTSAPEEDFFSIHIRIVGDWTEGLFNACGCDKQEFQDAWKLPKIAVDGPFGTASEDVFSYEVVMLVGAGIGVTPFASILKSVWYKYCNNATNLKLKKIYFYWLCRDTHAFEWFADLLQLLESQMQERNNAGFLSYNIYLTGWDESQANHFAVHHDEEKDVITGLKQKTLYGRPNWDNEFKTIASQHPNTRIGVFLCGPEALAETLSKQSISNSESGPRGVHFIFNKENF
Compound,composite z-score [1],z-score [2],z-score [3],z-score [4],z-score [5],composite z-score [6],composite z-score [7],composite z-score (Torsin-1A (Homo sapiens) [8]),composite z-score (Torsin-1A (Homo sapiens) [9]),composite z-score [10],z-score [11],composite z-score [12],z-score [13],z-score [14],z-score [15],z-score [16],z-score [17],z-score [18],z-score [19],z-score [20]
CC(C)(C)OC(=O)CC[C@@]1(C(=O)NCC(O)CO)N=C(c2ccc(OCCCO)cc2)O[C@@H]1c1ccccc1 (stereo not given in full),0.0271,0.496 (inactive),-1.15 (inactive),2.06 (inactive),-0.904 (inactive),-0.0256,-0.0361,1.07,1.01,-0.887,-0.0744 (inactive),0.0004,20.4 (active),2.42 (inactive),0.384 (inactive),0.519 (inactive),0.0391,0.0533 (inactive),0.626 (inactive),1.45
CCOC(=O)C[C@H]1[C@H](OC(=O)c2cc3ccccc3oc2=O)[C@@H](NC(=O)c2ccc3ccccc3c2)c2cc(OCCCO)ccc2N1C(=O)c1ccccc1,0.406,-3.04 (inactive),1.4 (inactive),9.27 (active),0.368 (inactive),0.976,-0.0405,1.14,1.11,1.54,0.734 (inactive),0.201,1.22 (inactive),-1.04 (inactive),0.519 (inactive),-2.59 (inactive),1.2,-0.539 (inactive),-0.928 (inactive),0.53
C=C(C)[C@@H]1CC=C(C(O)C2C=CC3C(=O)N(Cc4ccccc4)C(=O)C3N2n2cnnc2)CC1 (stereo not given in full),-0.0115,-4.22 (inactive),-1.38 (inactive),0.22 (inactive),-0.0578 (inactive),0.258,0.0314,0.0146,-0.388,-0.408,-1.05 (inactive),0.298,1.48 (inactive),-0.289 (inactive),1.28 (inactive),-1.38 (inactive),1.65,-3.5 (inactive),-2.39 (inactive),-3.6
C=CCN1Cc2ccccc2C[C@@]2(COC(c3ccc(OCCCO)cc3)=N2)C1=O,0.253,-2.99 (inactive),-0.547 (inactive),3.21 (inactive),-1.41 (inactive),0.112,0.185,0.729,0.827,0.521,0.754 (inactive),0.121,22.7 (active),5.46 (inactive),5.11 (inactive),0.985 (inactive),-0.14,-5.73 (inactive),-1.35 (inactive),-3.28
C=C(C(=O)CC[C@H](OC(=O)c1cccnc1)c1ccccc1OCCO)C(C)C,1.14,-1.13 (inactive),-0.467 (inactive),2.22 (inactive),0.716 (inactive),-0.383,-0.168,2.32,1.54,2.27,-0.378 (inactive),0.188,9.51 (active),0.943 (inactive),0.611 (inactive),0.381 (inactive),0.142,-1.85 (inactive),-0.81 (inactive),-2.03
COCCCNC(=O)[C@@]1(Cc2ccccc2I)c2ccccc2C(=O)N(Cc2ccccc2)[C@H]1c1ccc(CO)cc1,-0.433,-2.44 (inactive),0.202 (inactive),0.145 (inactive),-1.06 (inactive),-1.38,-0.176,-0.79,-0.332,-0.892,0.263 (inactive),0.243,11.1 (active),2.37 (inactive),1.85 (inactive),1.43 (inactive),-0.231,0.0296 (inactive),0.779 (inactive),0.242
[N-]=[N+]=Nc1ccccc1[C@H]1OC(c2ccc(OCCCO)cc2)=N[C@@]1(CCS(=O)(=O)c1ccccc1)C(=O)N1CCOCC1,1.48,-2.5 (inactive),0.385 (inactive),0.937 (inactive),0.28 (inactive),0.877,0.496,0.35,0.923,0.836,0.399 (inactive),1.48,31 (active),23.6 (active),1.88 (inactive),4.6 (inactive),0.211,0.404 (inactive),1.56 (inactive),1.36
C=C(COC)C(=O)CC[C@H](OC(=O)c1cccnc1)c1ccccc1OCCO,0.112,-2.22 (inactive),-0.201 (inactive),5.43 (inactive),9.65 (active),0.279,0.0705,0.519,0.698,1.63,0.0928 (inactive),0.473,8.77 (active),0.805 (inactive),0.0448 (inactive),0.307 (inactive),-0.283,-2.86 (inactive),0.0432 (inactive),-1.26
COc1ccc([Si](C)(C)[C@@H]2[C@@H](CC(=O)N3Cc4ccccc4C[C@H]3CO)O[C@]3(C(=O)N(Cc4cccc(N5C(=O)COc6ccccc65)c4)c4ccccc43)[C@H]2C)cc1,-0.0857,-4.33 (inactive),-0.219 (inactive),3.56 (inactive),-0.431 (inactive),0.535,-0.18,0.718,0.301,1.57,2.59 (inactive),-0.286,4.94 (inactive),1.18 (inactive),-0.0434 (inactive),0.208 (inactive),4.59,-0.387 (inactive),0.518 (inactive),0.827
COc1ccc(C#Cc2ccc3c(c2)[C@]2(C(=O)N3)[C@H](c3ccc(OCCO)cc3)N3[C@H](c4ccccc4)[C@H](c4ccccc4)OC(=O)[C@H]3[C@@H]2C(=O)Nc2nc3ccccc3s2)cc1,0.603,-2.92 (inactive),-1.54 (inactive),0.918 (inactive),-0.203 (inactive),1.07,0.143,1.15,0.564,1,1.84 (inactive),0.547,2.24 (inactive),2.11 (inactive),2.04 (inactive),1.94 (inactive),0.418,1.7 (inactive),0.74 (inactive),0.177
COCCOC(=O)N1C(=O)[C@@]2(c3cc(C#CCCO)ccc31)[C@H](c1ccc(O)cc1)N1[C@H](c3ccccc3)[C@H](c3ccccc3)OC(=O)[C@H]1[C@@H]2C(=O)N1CCCCCCC1,0.799,-0.883 (inactive),-0.569 (inactive),0.568 (inactive),-0.268 (inactive),0.825,0.62,0.705,0.667,1.65,-0.275 (inactive),1.6,0.139 (inactive),-0.178 (inactive),-0.599 (inactive),0.0501 (inactive),-0.451,1.17 (inactive),0.131 (inactive),1.38
CC(C)NC(=O)[C@@]1(c2ccc([N+](=O)[O-])cc2)CC(=O)N(C(C)C)[C@@H]1c1ccc(CO)cc1,-0.666,-3.49 (inactive),-0.707 (inactive),0.522 (inactive),-0.205 (inactive),-1.26,-0.203,0.592,1.28,-0.502,1.58 (inactive),-0.82,1.93 (inactive),-0.672 (inactive),-0.641 (inactive),-0.945 (inactive),1.31,-0.379 (inactive),0.354 (inactive),0.0654
O=C1[C@H]2C=C(Br)[C@H](C[C@@H]2OCCOCCO)[C@@]12CO2,0.268,0.808 (inactive),0.199 (inactive),-1.23 (inactive),1.6 (inactive),0.138,-0.118,-0.428,-0.385,0.0806,-0.927 (inactive),-0.276,0.658 (inactive),0.276 (inactive),-0.0195 (inactive),0.0588 (inactive),-0.391,1.36 (inactive),0.561 (inactive),0.0214
COCCCNC(=O)[C@@]1(C)c2ccccc2C(=O)N(Cc2ccccc2)[C@H]1c1ccc(CO)cc1,-0.811,-4.52 (inactive),-0.453 (inactive),-0.295 (inactive),-0.463 (inactive),-0.944,-0.0963,-2.72,2.16,0.182,-0.0509 (inactive),0.114,2.68 (inactive),0.179 (inactive),2.67 (inactive),-0.487 (inactive),2.82,-1.63 (inactive),-2.44 (inactive),-2.66
COC(=O)c1c2oc(c1C(=O)OC)C(=O)N[C@H](Cc1ccccc1)Cn1nncc1C1(CCCCC1)NC(=O)N[C@H](CO)CC2,0.159,-0.11 (inactive),-0.318 (inactive),1.75 (inactive),0.154 (inactive),0.412,0.0154,-0.0688,-0.0459,0.798,1.74 (inactive),-0.237,5.12 (inactive),1.58 (inactive),0.52 (inactive),0.628 (inactive),0.14,-2.86 (inactive),-2.14 (inactive),-3.47
O=C(NCC(O)CO)[C@@]1(Cc2ccccc2)N=C(c2ccc(OCCCO)cc2)O[C@H]1c1ccccc1 (stereo not given in full),0.626,-2.66 (inactive),-0.473 (inactive),3.33 (inactive),0.768 (inactive),0.993,1.03,0.477,1.23,-0.959,0.931 (inactive),0.828,19.8 (active),3.69 (inactive),1.88 (inactive),1.28 (inactive),-0.142,-0.513 (inactive),1.63 (inactive),1.16
CCCC[C@@H]1C[C@H]1[C@@H](NC(=O)c1ccccc1)c1ccccc1,0.209,-0.877 (inactive),0.727 (inactive),0.0041 (inactive),0.79 (inactive),0.0499,0.401,-0.477,-0.0734,-0.412,-1.39 (inactive),1.43,0.713 (inactive),0.803 (inactive),0.13 (inactive),0.888 (inactive),-0.943,-0.289 (inactive),-1.21 (inactive),1.98

# From PubChem BioAssay
